Experimental findings from PubChem BioAssay (NCATS) are described below.

Test [1] is described as follows: qHTS of pediatric cancer cell lines to identify multiple opportunities for drug repurposing: Primary screen for Saos-2 cells (AID 1347097). Note: nearly all actives have a fitted effect of over 40% in size. In outline:
(§1)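 Cells seeded at 500-1,000 cells/well in growth media, rested 5 hours at 37 degrees C, 5% CO2, then dosed; MIPE compounds at 11-point (from 0.78 nM) and NPC at 8-point (from 0.59 nM) final concentrations. Viability by CellTiter-Glo luminescence after 48 hours.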

Test [2] is described as follows: qHTS of pediatric cancer cell lines to identify multiple opportunities for drug repurposing: Primary screen for LAN-5 cells (AID 1347100). An outline of the steps:
(§2)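 Cells (500-1,000/well) rested 5 h, then received compounds for 48 h; metabolically active cells were measured by CellTiter-Glo luminescence. Final concentrations spanned up to 46 µM (MIPE, 11-point) or 0.59 nM-46 µM (NPC, 8-point) in primary screens, 11-point in follow-ups.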

Test [3] is described as follows: qHTS of pediatric cancer cell lines to identify multiple opportunities for drug repurposing: Primary screen for MG 63 (6-TG R) cells (AID 1347105). Note: nearly all actives have a fitted effect of over 50% in size. In outline:
as §1

The nature of test [4]: qHTS of pediatric cancer cell lines to identify multiple opportunities for drug repurposing: Primary screen for NB1643 cells (AID 1347099). Note: nearly all actives have a fitted effect of over 50% in size. In outline:
as §1

The nature of test [5]: qHTS of pediatric cancer cell lines to identify multiple opportunities for drug repurposing: Primary screen for RD cells (AID 1347104). Note: nearly all actives have a fitted effect of over 55% in size. In outline: as §1
A short description of test [6]: qHTS of pediatric cancer cell lines to identify multiple opportunities for drug repurposing: Primary screen for Rh18 cells (AID 1347102). Note: nearly all actives have a fitted effect of over 65% in size. An outline of the steps:
as §2

The nature of test [7]: qHTS of pediatric cancer cell lines to identify multiple opportunities for drug repurposing: Primary screen for OHS-50 cells (AID 1347103). Note: nearly all actives have a fitted effect of over 40% in size. An outline of the steps: as §2

Inconclusive results are not listed. Activity calls are given as the source filed them. Calls come from the whole dose curve; as a rule, active = well fitted curve in the direction sought with a large enough effect; inconclusive = small, poorly fitted or top-dose-only effect, or another doubt; inactive = no such curve, though single readings can be large; an effect the other way counts as inactive or inconclusive.
Potency is the fitted concentration of half-maximal effect.

In the case of `COc1ccc2c(c1)CC[C@@H](CN(C)CC(=O)O)[C@H]2c1ccccc1`, the Potency in test [1] is 2.09 µM (active); in test [2] it was 1.05 µM (active); in test [3], 2.96 µM (active).

On to `CN(C1CCc2c(c3ccccc3n2CC(=O)O)C1)S(=O)(=O)c1ccc(F)cc1` (centres undefined), for which the Potency result in test [1] is “inactive”. In addition, the Potency was 1.32 µM (active) in test [4], 5.26 µM (active) in test [2] and 4.18 µM (active) in test [5].

For the compound `Cc1cc(C(=O)N2CCN(c3cccc(Cl)c3)CC2)n(-c2ccccc2)n1`, the Potency is 0.118 µM (active) in test [1], 0.743 µM (active) in test [2] and 1.37 µM (active) in test [7]. In addition, in test [6], the Potency entry is “inactive”.

Take `O=C(Nc1nc2cccc(-c3ccc(CN4CCS(=O)(=O)CC4)cc3)n2n1)C1CC1`: the Potency in test [1] is 18.7 µM (active); in test [4], 10.5 µM (active); in test [5] it was 18.7 µM (active); in test [3], 23.5 µM (active).

`CCOC(=O)C1=C(C)NC2=C(C(=O)CC(C)(C)C2)C1c1ccc(-c2ccccc2)cc1` (centres undefined): the Potency in test [1] is 3.32 µM (active); in test [6], 16.6 µM (active); in test [5], 16.6 µM (active); in test [3], 14.8 µM (active).
